A selection: hits, their analogues and other compounds. The true share with any hit is near 2.8%.
PAFAH2 inh = PAFAH2 enzyme inhibitors, primary screen, biochemical, fluorescence polarization, human | inhibition, % at 3.39 µM | actives 0.99% (n = 340,000) | Platelet-activating factor acetylhydrolase 2, cytoplasmic (Homo sapiens), Q99487 | AID 492956, 2010 | recombinant PAFAH2, FP-rhodamine activity probe;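 active = inhibition above the mean over all tested compounds plus 3 SD, cut at about 30% in these data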;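 also: inhibitors block probe labeling of enzyme so polarization drops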
PAFAH1B3 FP inh = PAFAH1B3 enzyme inhibitors, primary screen, biochemical, fluorescence polarization, human; Platelet-activating factor acetylhydrolase IB subunit alpha1 (Homo sapiens), Q15102; AID 492972, 2010; inhibition, % at 3.39 µM; recombinant PAFAH1B3, FP-rhodamine probe; actives 0.28% (n = 340,000);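 active = inhibition above the screen-wide average of all tested compounds plus 3 SD, cut at about 25% in these data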
Fam108B counter = mouse Fam108B serine hydrolase inhibitors, primary screen, counter-screen for RBBP9 inhibitor project, biochemical, fluorescence polarization; recombinant Fam108B, FP-Rh probe fluorescence polarization; inhibition, % at 9.51 µM; actives 0.33% (n = 300,000);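 active = inhibition above the screen mean inhibition plus 3 SD, computed separately per campaign, cut at about 18% in these data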;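 also: inhibitors lower polarization as less probe binds the enzyme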
PME-1 inh = PME-1 inhibitors via competitive probe labeling, primary screen, biochemical, fluorescence polarization, FP-Rh probe, HTS. actives 0.53% (n = 320,000). Protein phosphatase methylesterase 1 (Homo sapiens), Q9Y570. inhibition, % at 5.9 µM. recombinant PME-1;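 active = inhibition above the campaign mean of all compounds plus 3 SD, cut at about 26% in these data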;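 also: competitive labeling of PME-1 active site by serine hydrolase directed probe; inhibitors block probe labeling so polarization falls and inhibition rises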
Target sequence (Q9Y570 whole entry, looked up): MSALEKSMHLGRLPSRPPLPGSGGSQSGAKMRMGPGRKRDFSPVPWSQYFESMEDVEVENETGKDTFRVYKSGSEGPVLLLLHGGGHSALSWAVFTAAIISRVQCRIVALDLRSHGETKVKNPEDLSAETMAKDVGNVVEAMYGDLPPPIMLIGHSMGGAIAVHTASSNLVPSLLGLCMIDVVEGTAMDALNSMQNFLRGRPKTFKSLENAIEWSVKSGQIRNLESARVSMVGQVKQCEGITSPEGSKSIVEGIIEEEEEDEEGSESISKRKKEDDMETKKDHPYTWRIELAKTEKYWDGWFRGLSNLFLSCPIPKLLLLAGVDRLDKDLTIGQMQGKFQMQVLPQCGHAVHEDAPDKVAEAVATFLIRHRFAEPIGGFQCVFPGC
PAFAH1B2 FP inh = PAFAH1B2 enzyme inhibitors, primary screen, biochemical, fluorescence polarization, human; recombinant PAFAH1B2, FP-rhodamine activity probe; inhibition, % at 3.39 µM; Platelet-activating factor acetylhydrolase IB subunit alpha2 (Homo sapiens), P68402; actives 1.2% (n = 340,000);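 active = inhibition above the mean of all tested compounds plus 3 SD, cut at about 24% in these data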
Target sequence (P68402 whole entry, looked up): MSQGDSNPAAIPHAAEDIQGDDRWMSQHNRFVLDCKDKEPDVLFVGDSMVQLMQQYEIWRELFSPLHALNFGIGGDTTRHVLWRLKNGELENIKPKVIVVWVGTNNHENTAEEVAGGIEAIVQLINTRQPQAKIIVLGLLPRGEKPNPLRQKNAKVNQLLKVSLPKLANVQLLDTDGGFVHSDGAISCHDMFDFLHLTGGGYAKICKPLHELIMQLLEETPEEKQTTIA
pPAFAH inh = pPAFAH enzyme inhibitors, primary screen, biochemical, fluorescence polarization, human; actives 1.5% (n = 330,000); Platelet-activating factor acetylhydrolase (Homo sapiens), Q13093; recombinant pPAFAH, FP-rhodamine probe fluorescence polarization; AID 463082, 2010; inhibition, % at 3.39 µM;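 active = inhibition above the mean inhibition across the screen plus 3 SD, cut at about 25% in these data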;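 also: inhibitors block binding of the rhodamine activity-based probe so polarization drops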
A number is an active result; - = inactive; . = no result given.

SMILES	PAFAH2 inh	PAFAH1B3 FP inh	Fam108B counter	PME-1 inh	PAFAH1B2 FP inh	pPAFAH inh
COc1cccc(-c2cc(C(F)(F)F)c3c(N)c(C#N)sc3n2)c1	.	.	-	-	.	-
CCN(CC)CCCn1c2c(c(SCC(=O)Nc3cccc4ccccc34)nc1=O)CCC2	32	36	-	-	34	-
COCCn1c(=S)[nH]c2cc(C(=O)N3CC(C)CC(C)C3)ccc2c1=O (stereo not drawn)	-	-	-	-	-	-
COC(=O)c1ccccc1NC(=O)COC(=O)c1ccc(C)c(NC(=O)c2ccco2)c1	-	-	-	-	-	-
C=CC[n+]1c(-c2ccc(Cl)cc2Cl)csc1Nc1ccc(NC(C)=O)cc1	33	-	-	-	-	25
CC1C/C(=N\NC(=O)c2ccc(NS(=O)(=O)c3ccc(Br)cc3)cc2)CC(C)(C)C1 (stereo not drawn)	-	-	-	-	26	-
O=c1c(Sc2ccccc2)c(C(F)(F)F)[nH]n1-c1ccccc1	-	-	-	-	29.5	-
Cc1ccccc1C1CC(=O)Oc2cc(O)ccc21 (stereo not drawn)	40	41	.	.	34	32
N#Cc1ccsc1NC(=O)CSc1nnnn1-c1ccc(O)cc1	-	-	-	-	-	25.8
O=C(O)COc1ccccc1-c1nc(-c2ccccc2)c(-c2ccccc2)[nH]1	-	-	-	-	36	-
Cc1ccc(OCC(=O)N2c3ccccc3CC2C)c([N+](=O)[O-])n1 (stereo not drawn)	-	-	-	-	-	-
O=C(O)CSc1cc(NS(=O)(=O)c2cccc([N+](=O)[O-])c2)c2ccccc2c1O	-	49	.	.	28	.
C[C@H](CO)N1C[C@H](C)[C@@H](CN(C)C(=O)Nc2ccc(C(F)(F)F)cc2)Oc2c(NC(=O)Cc3ccccc3)cccc2C1=O	-	-	.	.	-	-
CCOc1ccccc1/C=C(\C#N)C(=O)Nc1cccc(C(=O)O)c1	-	-	-	142	-	-
COc1ccc(Br)c(C(=O)OCC(=O)NC2CC2)c1	-	-	.	-	-	-
O=C(Cn1cc(C(F)(F)F)cc(Cl)c1=O)Nc1cccc(S(=O)(=O)N2CCCCC2)c1	-	-	.	-	-	-
Cc1cc(N2CCN(C)CC2)nc2ccc(NC(=O)CCC3CCCC3)cc12	-	-	-	-	-	-
Nc1cc(Cl)ccc1C(=O)OCC(=O)NCc1cccs1	-	-	.	.	-	-
O=Cc1ccc(N2N=C(c3ccccc3)CC2c2ccccc2)cc1 (stereo not drawn)	-	-	-	-	-	30.4
CC(=O)NC(CC(=O)O)c1ccc([N+](=O)[O-])cc1 (stereo not drawn)	-	-	-	-	-	-
CC(=O)Nc1ccc(NC(=O)c2cc(=O)c3ccccc3o2)cc1	-	-	-	-	-	28
C[C@@H]1CN([C@H](C)CO)C(=O)c2cccc(NC(=O)NC3CCCCC3)c2O[C@@H]1CN(C)C(=O)Nc1ccc(C(F)(F)F)cc1	-	-	.	.	64	-
COc1ccc(-c2csc(NC(=O)c3ccccc3F)n2)cc1	-	-	-	-	-	-
CC(O)c1nc2ccccc2n1CCCc1ccccc1 (stereo not drawn)	-	-	-	-	-	34
O=C(CSc1ccccn1)N/N=C/c1c[nH]c2ccccc12	-	-	-	-	-	-
SMILES	PAFAH2 inh	PAFAH1B3 FP inh	Fam108B counter	PME-1 inh	PAFAH1B2 FP inh	pPAFAH inh
O=C1/C(=C\c2ccco2)SC(=S)N1Cc1ccccc1	-	-	-	-	-	25
Cc1ccc(S(=O)(=O)c2c(N)n(CCCN(C)C)c3nc4ccccc4nc23)cc1	-	-	-	-	-	-
CCCCn1c(NS(=O)(=O)c2ccc(C)cc2)c(S(=O)(=O)c2ccccc2)c2nc3ccccc3nc21	49	72	-	-	34	-
COc1ccc(NS(=O)(=O)c2cc(NS(=O)(=O)c3cccs3)ccc2C)cc1	-	-	.	.	-	.
NS(=O)(=O)c1ccc(N=Nc2ccc(O)c3ncccc23)cc1	-	-	-	-	-	27
Cc1sc(NC(=O)C2CSC3(C)CCC(=O)N23)nc1-c1ccccc1 (stereo not drawn)	-	-	-	-	-	-
COc1ccc(NC(=O)CSc2nc3nc(-c4cccs4)cc(C(F)(F)F)c3c(=O)[nH]2)c(OC)c1	-	-	-	46	-	-
Oc1ccc(N=Nc2ccc3c(c2)OCCO3)c2ncccc12	-	-	-	-	-	28
O=S(=O)(NC12CC3CC(CC(C3)C1)C2)c1ccc(F)cc1	-	-	-	-	28	-
CCN(c1ccccc1)S(=O)(=O)c1ccc(OC)c(OC)c1	-	-	-	-	-	-
COc1ccc(N2CC(C(=O)N3CCN(Cc4ccc5c(c4)OCO5)CC3)CC2=O)cc1 (stereo not drawn)	-	-	-	-	-	-
CCO[C@@H]1OC(C(=O)N2CCN(Cc3ccccc3)CC2)=C[C@H](c2cn(C(C)=O)c3ccccc23)[C@H]1CCCO	-	-	-	71	-	-
CN(C)c1cccc(C(=O)Nc2cccc(F)c2)c1	-	-	-	-	-	-
O=C(O/N=C1/CCSc2ccccc21)c1ccc(F)cc1	47	-	-	-	24	-
CCOC(=O)c1c(NC(=O)C(C)Sc2cccc[n+]2[O-])sc2c1CCN(Cc1ccccc1)C2 (stereo not drawn)	-	-	-	-	-	33
COc1cc(C(=O)N2CCc3ccccc32)c([N+](=O)[O-])cc1OC	-	-	-	-	-	-
O=C(O)Cn1cc(/C=c2/sc3nc4ccccc4n3c2=O)c2ccccc21	-	-	-	31	-	-
O=C(O)c1cc(N2N=C(C(F)(F)F)/C(=C/C=C/c3ccco3)C2=O)ccc1Cl	59	37	.	.	32	.
O=C(O)c1cc(-c2cccc(Cl)c2)nc2nc(N3CCCCC3)sc12	-	27	-	-	82	-
CCc1ccc(-c2csc(NC(=O)C3=COCCO3)n2)cc1	-	-	.	-	-	-
COc1cccc(CC(=O)Nc2cc(S(=O)(=O)N3CCOCC3)ccc2N2CCOCC2)c1	-	-	-	-	-	-
CN(C)S(=O)(=O)c1cccc(C(=O)Nc2cc(S(=O)(=O)N3CCOCC3)ccc2N2CCCC2)c1	-	-	.	.	-	.
O=C(COC(=O)c1ccc(OC(F)F)cc1)NCCNC(=O)COC(=O)c1ccc(OC(F)F)cc1	-	-	-	-	-	-
CCOc1ccc(OCCSc2nc3ccccc3c(=O)[nH]2)cc1	-	-	-	-	31.1	-
O=C(Nc1ccc(S(=O)(=O)N2CCOCC2)cc1)c1ccco1	-	-	-	-	-	-
O=C(COC(=O)/C=C/c1ccc(C(F)(F)F)cc1)NCCC1=CCCCC1	-	-	-	-	-	-
CCN(CC)c1ccc(NC(=O)COC(=O)c2ccc3ccccc3n2)cc1	-	-	-	-	-	26

Screening data as filed in PubChem BioAssay.
